The list is not random: actives were taken first. Their share in the collection is about 3%.
Glyco luc inh: N-linked glycosylation inhibition; 360,000 tested, 0.23% active; AID 588692; reporter increase, % at 12.5 µM; D54 ERlucT glycosylation luciferase reporter, 24 h; percent of 100 nM tunicamycin response;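 active = mean luciferase reporter signal, scaled so untreated is 0 and the glycosylation-blocking control 100, at or above a set limit in every replicate; inconclusive = mean reaches the limit but not every replicate does; inactive = mean below the limit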;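 note: luciferase carries N-glycosylation sites so blocking glycosylation raises the light; 0% = median of neutral control wells and 100% = median of 100 nM tunicamycin wells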
PfHsp90 set2: reduces growth (ATP signal) of yeast expressing P. falciparum Hsp90. S. cerevisiae expressing PfHsp90, BacTiter-Glo ATP, 48 h; yeast lacking PDR1 and PDR3 efflux regulators. inhibition, % at 9.4 µM. 310,000 tested, 0.32% active. AID 504621;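 active = every replicate shows inhibition above about 80%, whatever the replicate mean, limit read from the data; inconclusive = mean inhibition reaches the set limit but some replicate falls short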;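 note: 0% = DMSO neutral controls and 100% = 20 µM radicicol positive controls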
Wnt act: activates Wnt/beta-catenin signaling in a reporter cell assay. 300,000 tested, 1.2% active. activator, plate reader. activation, % at 9.35 µM. AID 743398; in the data active = activation above about 30%, passing the limit was not always enough; inconclusive = no clear call, values can overlap the other calls;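 note: 0% = neutral control wells and 100% = positive control wells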
MITF act: MITF TRPM1 promoter activation in melanoma cells; SK-MEL-5 TRPM1-promoter luciferase, 24 h; % of positive control, neutral wells = 0; activation, % at 12.5 µM; 300,000 tested, 0.75% active; AID 588334;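 active = mean activation of at least 80% with every replicate also reaching 80%; inconclusive = mean reaches 80% but some replicate falls short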;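 note: 0% = neutral control wells and 100% = parthenolide positive control wells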
esBAF inh: blocks esBAF chromatin remodeling in mouse ES cells | Bmi1-luciferase knock-in reporter, 24 h; 100% = twice the neutral-well signal | reporter increase, % at 12.5 µM | 350,000 tested, 2% active | AID 602393; in the data active = activation above about 40%; inconclusive = no clear call, values can overlap the other calls;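 note: 0% = median of the plate's neutral control wells and 100% = double that signal; a rise in the Bmi1 reporter signal indicates esBAF inhibition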
Vif inh: inhibitors of HIV Vif; HEK293T cells, Vif self-association by quenched fluorescence, imaging, 24 h; inhibition, % at 7.49 µM; 340,000 tested, 0.35% active; in the data active = inhibition above about 50%, passing the limit was not always enough; inconclusive = no clear call, values can overlap the other calls; inactive = below about 31%
An asterisk follows results filed as active; ? = inconclusive; . = no result shown.

SMILES	Glyco luc inh	PfHsp90 set2	Wnt act	MITF act	esBAF inh	Vif inh
CC(=O)c1ccc(NC(=O)c2cc3ccccc3o2)cc1	-12	-9	39*	31	39	-2
Nc1cc(=O)[nH]c(=O)n1-c1cccc(F)c1	1	-17	-3	8	.	-2
COc1cc(SC)ccc1C(=O)OCC(=O)NC1CCCCC1	4	30	3	10	-5	-15
CC1CCC2(CC1)NC(=O)N(CC(=O)Nc1cccc(S(=O)(=O)N3CCOCC3)c1)C2=O (stereo not drawn)	9	2	11	23	-4	.
CN(C)S(=O)(=O)c1ccc(Cl)c(NC(=O)COC(=O)CCSc2ccccc2)c1	3	0	8	-3	.	-1
CNc1nc(-c2ccccc2)[n+](-c2ccc(C)cc2)s1	1	27	.	5	.	-1
O=C(NCCc1ccccc1)c1ccc(Cl)cc1[N+](=O)[O-]	0	6	8	57	62*	1
CN(C)CC(=O)Nc1ccc2c(c1)[C@H]1C[C@H](CC(=O)N3CCOCC3)O[C@@H](CO)[C@H]1O2	.	.	.	.	-1	.
CC(=O)Nc1ccc(C(=O)N/N=C/c2ccc(F)cc2)cc1	2	-29	-1	1	.	1
CCN1/C(=C/c2ccc3cc(C)ccc3[n+]2CC)Sc2ccc3sccc3c21	-18	101*	.	-100	-87	16
Cc1ccc(NC(=O)COC(=O)Cn2c(C)csc2=O)cc1S(=O)(=O)N1CCOCC1	1	.	1	0	-6	7
CCC(=O)n1nc(-c2ccc(Cl)cc2)nc1SC	2	20	40*	64	71*	53*
CC(=O)c1ccc(-c2nnc(CCC(=O)N(C)Cc3cccc4cnccc34)o2)s1	-3	-12	-1	-3	.	-1
O=C(OCC(=O)N1CCOCC1)c1ccc2ccccc2c1O	-2	11	42*	50	?	16
Cc1ccc(C(=O)NCCc2ccccc2)cc1S(=O)(=O)N1CCOCC1	-1	-6	27	71	68*	-3
O=Cc1cn(-c2ccccc2)nc1-c1ccc2c(c1)OCCO2	1	26	.	72	50*	-7
O=C(N/N=C/c1ccc([N+](=O)[O-])cc1)c1cccs1	0	.	38*	.	.	4
COc1ccc2nc(N3C(=O)C(O)=C(C(=O)c4ccco4)C3c3ccccc3OC)sc2c1 (stereo not drawn)	1	13	6	0	12	82*
O=C(NCCc1ccccc1)c1ccc(Br)o1	0	5	25	?	49*	-8
Cc1nc(C)c(-c2csc(Nc3ccc(F)cc3)n2)s1	0	.	34*	36	.	-8
O=C(N/N=C/c1ccc2c(c1)OCO2)c1ccc2c(c1)OCCO2	-1	14	17	44	.	29
N/C(=N\OC(=O)c1ccc2c(c1)OCO2)c1cccnc1	-7	19	62*	77	.	15
COc1cc(SC)ccc1C(=O)Nc1ccncc1	4	-6	27	-8	.	-4
CO[C@@H]1CN(C)C(=O)c2ccc(NC(=O)Nc3ccc4c(c3)OCO4)cc2OC[C@H](C)NC[C@@H]1C	.	.	.	.	60*	.
O=C(c1ccco1)N1CCN(c2nc3ccsc3c(=O)s2)CC1	-3	6	5	43	39	9
SMILES	Glyco luc inh	PfHsp90 set2	Wnt act	MITF act	esBAF inh	Vif inh
CCCCCCCCCCCCCCCC[N+](C)(C)CC	-15	108*	-22	-40	-39	-3
Cc1cc(C(=O)Nc2ccc3[nH]ccc3c2)no1	-8	-5	59*	64	26	11
S=C(c1ccc(-c2ccc(Cl)cc2)o1)N1CCCCC1	-14	-23	.	83*	29	-11
Clc1ccccc1CSc1cnnc2ccccc12	-8	15	-5	48	45*	13
CC(=O)Nc1cccc(N2C(=O)CC(N3CCC(C(=O)N4CCCCC4)CC3)C2=O)c1 (stereo not drawn)	0	-15	.	4	4	11
Cc1ccc(S(=O)(=O)Nc2ccc3c(c2)C(=O)N([C@H](C)CO)C[C@H](C)[C@@H](CN(C)S(=O)(=O)c2cn(C)cn2)O3)cc1	.	.	.	.	2	.
COc1ccc(CN2CCC(C(=O)NC(C)c3cccc4ccccc34)CC2)cc1 (stereo not drawn)	-3	.	.	.	0	.
Cc1noc(C)c1S(=O)(=O)N(C)C[C@H]1Oc2ccc(NC(=O)NC(C)C)cc2CC(=O)N([C@H](C)CO)C[C@@H]1C	.	.	.	.	-2	.
CC(=O)Nc1ccc(NC(=O)c2ccc(CSc3ccccc3)o2)cc1	-5	-4	-1	5	.	-12
O=C(CN1C(=O)c2cccc3cccc1c23)NCc1ccncc1	2	-13	-3	-4	-5	.
COc1ccc(OC)c(S(=O)(=O)N2Cc3ccccc3CC2C(=O)Nc2nccs2)c1 (stereo not drawn)	-5	0	.	40	51*	-1
CCOc1ccc(C(=O)Nc2ccc3c(c2)OCCO3)cc1OC	-3	22	-1	34	67*	-8
O=C(CSc1ncnc2c1oc1ccccc12)c1cccs1	-4	-3	.	?	57*	41
O=c1[nH]c(C(F)(F)F)nc2c1nnn2Cc1ccccc1F	-2	-1	-1	2	-3	-18
O=C(O)CC(NS(=O)(=O)c1ccc2c(c1)OCCO2)c1ccccc1[N+](=O)[O-] (stereo not drawn)	1	-23	5	-7	-7	3
COc1ccc(C(C#N)=Cc2ccc(OC)c(OC)c2)cc1	1	.	2	.	68*	2
COc1cccc(/C=C2\SC(N3CCC(C)CC3)=NC2=O)c1OC	4	-28	1	17	7	-21
O=C(Nc1ccc2c(c1)OCCO2)c1oc2ccccc2c1NC(=O)C1CC1	9	-23	5	1	.	-7
O=C(NCCCN=C1NS(=O)(=O)c2ccccc21)c1ccccc1Cl	1	17	-1	14	-8	9
COc1cc(C)ccc1OCc1cc(C(=O)N2C[C@H]3CC[C@H]2C3)no1	-1	-4	10	25	13	-2
Cc1csc(SCC(=O)Nc2nc3ccccc3s2)n1	-2	-6	-2	.	47*	-21
O=C(c1cccs1)c1no[n+]([O-])c1C(=O)c1cccs1	23	105*	.	-67	.	2
Cc1ccc(C)c(C(=O)CSc2nnnn2C(C)C)c1	-1	4	.	45	51*	1
O=C(/C(=N/N=C/c1ccc(O)c(O)c1O)c1ccccc1)c1ccccc1	2	-20	-3	-11	.	0
COc1ncccc1-c1nnn(-c2ccc(F)cc2)n1	-6	27	34*	-15	54*	3
CC1Cc2cc(-c3csc(NC(=O)Cc4cccs4)n3)ccc2N1S(C)(=O)=O (stereo not drawn)	-3	-22	.	-19	.	-14
O=C(NCCCN1CCCC1=O)c1c(O)nc2ccccn2c1=O	0	-45	2	1	5	1
COc1ccc(C(=O)Nc2cccc(OC)c2)cc1	-9	8	19	64	8	.
CCNC(=S)Nc1ccc2ncoc2c1	0	.	1	-4	-2	7

Source: PubChem
